Screens (PubChem)
RPL19A TOR yeast – yeast TOR pathway RPL19A-GFP modulation; S. cerevisiae RPL19A-GFP strain, flow cytometry, 3 h; active compounds read low; percent response vs DMSO, % at 10 µM; hit rate 0.3% among 330,000;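 active = percent response vs DMSO below 50%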;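 also: median channel GFP fluorescence of the barcoded RPL19A-GFP strain; lower means less RPL19A-GFP as with rapamycin TOR inhibition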
AGP1 TOR yeast – modulators of TOR pathway AGP1-GFP in S. cerevisiae. S. cerevisiae AGP1-GFP multiplex flow cytometry, 3 h; GFP as percent of DMSO wells. AID 2066. hit rate 0.02% among 320,000. GFP response vs DMSO, % at 10 µM;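 active = GFP response relative to DMSO above a set limit, near screen average plus 3 SD, cut at about 150% in these data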;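 also: median GFP channel fluorescence of the gated AGP1 strain per well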
MEP2 TOR yeast – alters MEP2-GFP fluorescence in TOR pathway yeast screen; S. cerevisiae MEP2-GFP strain, flow cytometry GFP, 3 h; 100% = DMSO control level; hit rate 0.51% among 330,000; GFP response vs DMSO, % at 10 µM;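 active = GFP response versus DMSO above a set limit, roughly screen mean plus 3 SD, cut at about 180% in these data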;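 also: median GFP fluorescence of the barcode-gated MEP2-GFP cells per well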
LAP4 TOR yeast – alters LAP4-GFP fluorescence in TOR pathway yeast screen. GFP response vs DMSO, % at 10 µM. S. cerevisiae LAP4-GFP multiplex, flow cytometry GFP, 3 h; median GFP as percent of DMSO wells. hit rate 0.34% among 320,000;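 active = GFP response vs DMSO above a set limit, about the screen mean plus 3 SD, cut at about 150% in these data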
CIT2 TOR yeast – alters CIT2-GFP fluorescence in TOR pathway yeast screen | AID 2029 | hit rate 0.065% among 320,000 | GFP response vs DMSO, % at 10 µM | S. cerevisiae CIT2-GFP strain, flow cytometry, 3 h; 100 means same as DMSO wells;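 active = GFP response relative to DMSO above a set limit, near the screen mean plus 3 SD, cut at about 150% in these data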;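 also: ratio of well median GFP fluorescence to mean of DMSO wells on the plate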
LAP4-GFP pick2 – second confirmation of modulators of TOR reporter LAP4-GFP in yeast. AID 2621. shares compounds with LAP4 TOR yeast. S. cerevisiae LAP4-GFP strain, flow cytometry GFP, 3 h. hit rate 20% among 590. GFP response vs DMSO, % at 10 µM;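 active = GFP signal as percent of the solvent control above about 150%, meaning raised reporter expression, limit read from the data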
MEP2-GFP pick2 – second confirmation of modulators of TOR reporter MEP2-GFP in yeast. shares compounds with LAP4 TOR yeast. S. cerevisiae MEP2-GFP strain, flow cytometry GFP, 3 h. GFP response vs DMSO, % at 10 µM. hit rate 10% among 590. AID 2622;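 active = GFP signal above 150% of the solvent control wells, that is a rise of more than half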;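 also: median channel GFP fluorescence of all gated yeast cells per well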
RPL19A GFP CP2 – reconfirmed modulator of RPL19A-GFP TOR reporter in yeast. shares compounds with LAP4 TOR yeast. S. cerevisiae RPL19A-GFP strain, flow cytometry GFP, 3 h; active compounds read low; 100% means same as DMSO wells. GFP response vs DMSO, % at 10 µM. hit rate 3% among 590. AID 2623;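 active = under 65% GFP response relative to DMSO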;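 also: median GFP channel fluorescence per well over the all cells gate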
CIT2 GFP CP2 – second confirmation of modulators of TOR reporter CIT2-GFP in yeast; S. cerevisiae CIT2-GFP strain, flow cytometry GFP, 3 h; DMSO control wells read 100%; hit rate 8% among 590; GFP response vs DMSO, % at 10 µM; shares compounds with LAP4 TOR yeast;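 active = GFP response vs DMSO above about 150%, limit read from the data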;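 also: median green fluorescence per well over all gated yeast cells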
AGP1-GFP pick2 – yeast AGP1-GFP TOR reporter modulation, second cherry pick; shares compounds with LAP4 TOR yeast; S. cerevisiae AGP1-GFP strain, flow cytometry GFP, 3 h; percent response vs DMSO, % at 10 µM; 590 tested, under 10 active;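 active = over 150 percent of DMSO response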;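 also: median GFP channel fluorescence over all cells without mother daughter split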
Yeast autofluor – counter-screen for compound autofluorescence in yeast s288c cells; shares compounds with LAP4 TOR yeast; S. cerevisiae s288c, 520 nm autofluorescence, flow cytometry, 3 h; active compounds read high; zero means same as solvent-only cells; fluorescence change (kMESF span) at 33 µM; 610 tested, under 10 active; AID 2757;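 active = fluorescence span over the dose series, or activity score, above about 33, limit read from the data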
Each line names hits and unclear results; the compound was inactive in the other large screens (follow-up assays come after a bar, where shown). Most compounds without a hit are left out; they make up all but 0.93% or so of the library.

CC(C)CC(=O)NC(=S)Nc1nc(-c2ccccc2)cs1	none | LAP4-GFP pick2 inactive | MEP2-GFP pick2 inactive | RPL19A GFP CP2 inactive | CIT2 GFP CP2 inactive | AGP1-GFP pick2 inactive | Yeast autofluor inactive
CCOC(=O)c1c(C)[nH]c(C)c1C(=O)COC(=O)/C=C/c1cccc(F)c1	MEP2 TOR yeast 309, LAP4 TOR yeast 246, CIT2 TOR yeast 231 | LAP4-GFP pick2 inactive | MEP2-GFP pick2 inactive | RPL19A GFP CP2 inactive | CIT2 GFP CP2 inactive | AGP1-GFP pick2 inactive
N=C1S/C(=C\c2ccco2)C(=O)N1c1nccs1	LAP4 TOR yeast 167.9 | Yeast autofluor inactive
Cc1cccc(C(=O)NNC(=S)NC(=O)c2ccccc2)c1	LAP4 TOR yeast 155 | Yeast autofluor inactive
O=[N+]([O-])c1ccc(N=Nc2c(Cl)cc(O)cc2Cl)cc1	LAP4 TOR yeast 278 | Yeast autofluor inactive
Cc1cc(NC(=O)c2cccnc2Cl)ccc1NC(=O)c1cc2ccccc2o1	none | Yeast autofluor inactive
Cc1noc(C)c1C(=O)Nc1ccc(F)cc1	none
COCCCNc1nc(N)c([N+](=O)[O-])c(Nc2cc(OC)ccc2OC)n1	none
COc1cc(/C=C/C(=O)O)cc(S(=O)(=O)NC2CC2)c1OC	none
CCC(=O)Nc1ccc(NC(=O)c2cc3ccccc3o2)c(OC)c1	none | Yeast autofluor inactive
COc1cccc2sc(Nc3nc(-c4ccccn4)cs3)nc12	LAP4 TOR yeast 169 | Yeast autofluor inactive
CCC(CC)C(=O)Nc1nnc(S(=O)(=O)N2CCCc3ccccc32)s1	none
CC1=C/C(=N\OS(=O)(=O)c2ccccc2)C(C(C)C)=CC1=O	LAP4 TOR yeast 191 | LAP4-GFP pick2 172 | MEP2-GFP pick2 157 | RPL19A GFP CP2 inactive | CIT2 GFP CP2 inactive | AGP1-GFP pick2 inactive | Yeast autofluor inactive
C[n+]1ccccc1/C=C1\Sc2ccccc2N1CCO	none
Nc1nc(NCc2ccccc2)nc(Nc2ccc(F)cc2)c1[N+](=O)[O-]	none
CCCCSc1nnc(CCNC(=O)OC(C)(C)C)o1	none
O=C(C1CC1)N1CCc2cc(Br)cc(S(=O)(=O)NCc3ccco3)c21	none
Cc1nc(Nc2nc3c(c(=O)[nH]2)CCC3)nc2ccccc12	none | LAP4-GFP pick2 inactive | MEP2-GFP pick2 inactive | RPL19A GFP CP2 inactive | CIT2 GFP CP2 inactive | AGP1-GFP pick2 inactive
CC1=C/C(=N\OS(=O)(=O)c2ccccc2)C(C)=CC1=O	LAP4 TOR yeast 234 | Yeast autofluor inactive
Cc1cc(NC(=O)CSc2nnc(-c3ccncc3)n2-c2ccc(F)cc2)no1	none | LAP4-GFP pick2 inactive | MEP2-GFP pick2 inactive | RPL19A GFP CP2 inactive | CIT2 GFP CP2 inactive | AGP1-GFP pick2 inactive
CN(CC(=O)Nc1ccc(N2CCOCC2)cc1)C(=O)CCc1cc(C(C)(C)C)c(O)c(C(C)(C)C)c1	none
Cc1c(Cc2ccccc2)c(NCCN(C)C)n2c(nc3ccccc32)c1C#N	LAP4 TOR yeast 198 | Yeast autofluor inactive
